# Source: PubChem
# Hits are enriched below; roughly 5.4% of the tested compounds scored in any of these assays.
# ALR inh: blocks human ALR sulfhydryl oxidase activity; purified ALR, DTT oxidation, H2O2 HRP-luminol luminescence; inhibition, % (no concentration beside the values); actives 3.8% (n = 290,000);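 active = mean replicate inhibition above about 79%, with every replicate also reaching it, limit read from the data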
# Target sequence (P55789 whole entry, looked up): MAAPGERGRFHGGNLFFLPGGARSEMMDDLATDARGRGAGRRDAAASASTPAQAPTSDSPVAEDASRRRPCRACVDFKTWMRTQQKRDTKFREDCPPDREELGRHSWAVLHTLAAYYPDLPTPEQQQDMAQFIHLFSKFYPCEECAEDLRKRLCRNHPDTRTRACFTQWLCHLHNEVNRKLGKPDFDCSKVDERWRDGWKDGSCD
# GASC-1 inh: human JMJD2C demethylase inhibition. Q9H3R0. GST-JMJD2C(1-420) H3K9me3 demethylation, DELFIA europium. inhibition, % at 2.35 µM. actives 0.069% (n = 330,000). AID 2099;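 active = more than half of a compound's replicate wells show inhibition beyond 50%, single wells judged on their own value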;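 note: signal counts dimethyl H3K9 product captured on neutravidin plate; 0% = median of DMSO wells and 100% = 0.3 times that DMSO median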
# beta cell repl: inducers of beta-cell replication in MIN6 cells; proliferation, % at 10 µM; MIN6 cells proliferation, ATPlite luminescence, 48 h; cells starved in 0.2% serum; 100% = growth in 10% serum; actives 0.29% (n = 330,000); AID 2380;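 active = compounds whose signal lies at least 3.5 SD above the mean of all wells on their plate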;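 note: 0% = DMSO-treated cells in low-serum medium and 100% = 10% serum control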
# M18AAP inhibitor: PfM18AAP enzyme inhibition; recombinant PfM18AAP, H-Glu-NHMec fluorogenic cleavage; inhibition, % at 7.35 µM; actives 1.2% (n = 290,000);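 active = inhibition above the campaign mean inhibition over all tested compounds plus 3 SD, cut at about 28% in these data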;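 note: 0% = plate median of test compound wells and 100% = 2 mM ZnCl2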
# Granule exo inh: lytic granule exocytosis inhibition. actives 0.66% (n = 360,000). inhibition, % at 10 µM. TALL-104 LAMP-1 surface exposure, flow cytometry; cells stimulated with thapsigargin and PMA;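 active = inhibition above about 55%, limit read from the data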
# SMARCA2 activ: SMARCA2 function activation, primary screen; activation, % at 9.1 µM; actives 1% (n = 370,000); MG213 cells, MMTV-luciferase reporter, dexamethasone, overnight; in the data active = activation above about 7.8%;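 note: 0% = vehicle wells and 100% = reference activator wells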
# * marks the source's active call; other numbers are inactive results; ? = inconclusive; nt = not tested or not shown.
SMILES,ALR inh,GASC-1 inh,beta cell repl,M18AAP inhibitor,Granule exo inh,SMARCA2 activ
Cc1ccc(S(=O)(=O)N(C(=O)c2ccncc2)c2ccc(OC(=O)c3ccncc3)c3ccccc23)cc1,-24,14,-5,1,118*,-4
O=C(CN1CCOc2ccccc21)NCc1ccccc1,98*,7,4,-5,-3,-2
COc1ccc(-c2cc(C(=O)O)c3sc(N4CCCCC4)nc3n2)cc1OC,8,-13,0,6,-15,-4
N#C/C(=C\c1ccc([N+](=O)[O-])cc1)C(=O)Nc1ccccc1O,86*,1,-4,7,3,2
C=CCN(C)CC#Cc1ccc(F)cc1,nt,nt,nt,nt,nt,0
CC(/C=N/n1c(-c2n[nH]c3c2CCC3)n[nH]c1=S)=C\c1ccco1,94*,-8,-2,10,-10,-2
C[C@@H]1CN([C@@H](C)CO)C(=O)CCCn2nncc2CO[C@H]1CN(C)C(=O)Nc1ccc(N2CCN(C)CC2)cc1,nt,nt,nt,nt,nt,-4
CCc1cc2c(nc1CC)CCCN2Cc1ccc(Br)cc1,nt,nt,nt,nt,nt,-3
COc1ccc(/C=N/NC(=O)c2[nH]c3ccc(C)cc3c2-c2ccccc2)c(C(=O)O)c1OC,99*,-2,nt,8,-2,-3
CC1CC(C)(C)NC(=S)N1CCCC(=O)N1CCN(c2ccc(F)cc2)CC1 (configuration not stated),83*,7,3,1,-3,-5
CCC(c1nnc(SCC(=O)Nc2ccc(N3CCOCC3)cc2)n1Cc1ccccc1)N(C)C (configuration not stated),98*,?,-1,nt,-4,0
COC(=O)[C@]12C[C@H](CC(=O)NCCc3ccccc3OC)C(=O)N(Cc3cccc4ccccc34)C1=C[C@H](C(C)C)O[C@@H]2C1CC1,nt,nt,nt,nt,nt,0
COc1ccc(N2CCN(CCCNC(=O)CCCn3c(=O)[nH]c4ccsc4c3=O)CC2)cc1,93*,-2,-3,4,-1,5
COCCCNC(=S)N/N=C/c1cccc(OC)c1O,40,-8,-4,18,0,2
Cc1ccc(/C=c2\sc3nc(-c4cccnc4)nn3c2=O)cc1,91*,3,nt,4,-3,-1
CCC(=O)Nc1ccc(NCc2cccs2)cc1,98*,23,-1,19,12,-2
O=C1C(c2ccccc2)=[N+]([O-])c2ccccc21,91*,-8,-9,nt,-16,1
O=C(CN1CCN(c2nc(-c3ccccc3)cs2)CC1)Nc1ccc(F)cc1F,nt,nt,nt,nt,nt,-3
Cc1ccc2nc(-c3ccccn3)c(NC3CCCC3)n2c1,99*,-1,-5,3,0,6
Cc1cccc(CCNC(=O)C2CCN(S(=O)(=O)N3CCOCC3)CC2)c1,0,-8,3,0,-3,0
O=C(Cn1nnc(-c2ccncc2)n1)Nc1ccc(F)cc1F,nt,nt,nt,nt,nt,-5
Cc1ccc(C(=O)CSC2=C(C#N)C(c3ccco3)C3=C(CCCC3=O)N2)cc1 (configuration not stated),99*,-6,-6,20,-3,0
CC(=O)N/C(=N/c1nc(C)cc(C)n1)Nc1cccc(C)c1,1,-4,1,-4,-17,-2
Cc1cnc(C(=O)Nc2ccc(C(=O)N3CCCCC3)cc2)cn1,100*,1,0,-1,0,2
N#CCC[C@H]1CC[C@]2(CCCN(C(=O)c3ccc4ccccc4n3)C2)O1,nt,nt,nt,nt,nt,-2
SMILES,ALR inh,GASC-1 inh,beta cell repl,M18AAP inhibitor,Granule exo inh,SMARCA2 activ
CC(C)CC1Nc2ccc(C(=O)NCc3ccc4c(c3)OCO4)cc2NC1=O (configuration not stated),-1,-5,0,29*,-11,nt
O=C(CSc1nnc(-c2ccco2)n1-c1ccc(Cl)cc1)Nc1ccccc1-c1ccccc1,nt,nt,nt,nt,nt,-3
COc1ccc(CNC(=O)CCCn2c(=O)c3cccn3c3cccnc32)cc1,nt,nt,nt,nt,0,-5
COc1ccc(N2CCN(C(=O)CCC(=O)NNc3nc4ccccc4c4nc(C)nn34)CC2)cc1,99*,70,0,7,-9,-3
COc1cc(/C(C)=N/N2CCN(Cc3ccc(C)cc3)CC2)ccc1O,89*,3,-1,7,-6,-1
CC(=O)N/C(=N/c1nc(C)cc(C)n1)Nc1ccc(C)cc1C,-6,-15,-2,-7,66*,0
